# Screening data deposited in PubChem by National Center for Advancing Translational Sciences (NCATS).
# Shown are actives, neighbours in structure and some others; about 11% of the full set was active somewhere.
# PNC inhibitor – perinucleolar compartment assembly inhibition | PC3M PTB-GFP, PNC prevalence imaging, 16 h; stronger effect = lower value | activity change (PNC), negative = inhibition, % at 10 µM | hit rate 3.1% among 140,000;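 active = readout at or below -70, meaning at least 70% loss of cells showing the perinucleolar compartment, a nuclear body marking cancer cells; inconclusive = readout between -30 and a set limit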;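 also: plate controls were DMSO wells for no effect and camptothecin positive control wells for full effect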
#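 Compounds are pinned in duplicate onto adhered PC3M cells stably expressing GFP-tagged PTB and incubated 16 h at 37 C. Cells are then fixed, nuclei stained with Hoechst, and PNC-positive cells counted.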
# HPGD block – HPGD (human) dehydrogenase inhibition | P15428 | purified HPGD, NADH fluorescence kinetic, PGE2 substrate | Potency, µM, without a hit: top-dose activity change, negative = inhibition, most hits filed as inhibitors | hit rate 4.3% among 150,000 | AID 894; also: potency is read from the fitted curve at half-maximal effect
# Target sequence (P15428 whole entry, looked up): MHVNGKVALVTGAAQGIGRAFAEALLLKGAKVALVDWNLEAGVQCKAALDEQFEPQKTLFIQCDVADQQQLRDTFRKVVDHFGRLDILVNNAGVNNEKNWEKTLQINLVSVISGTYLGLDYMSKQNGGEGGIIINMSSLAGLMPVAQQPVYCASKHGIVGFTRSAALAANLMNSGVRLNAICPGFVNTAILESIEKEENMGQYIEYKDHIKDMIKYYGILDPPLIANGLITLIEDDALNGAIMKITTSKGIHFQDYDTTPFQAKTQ
#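 20 nM HPGD preincubated 15 min at room temperature with compound in 50 mM Tris-HCl pH 8, 0.01% Tween 20. Started with 1 mM NAD+ and 30 uM prostaglandin E2; NADH fluorescence (360/450 nm) read 5 times over 30-s intervals, last minus first.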
# ALDH1A1 inh – blocks purified human ALDH1A1 activity; P00352; Purified ALDH1A1, NADH fluorescence, propionaldehyde substrate; Potency, µM (top dose mostly 75.3 µM), inactives show at the top dose activity, negative = inhibition, usual class: inhibitors; hit rate 7.3% among 220,000; AID 1030;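 also: potency is read from the fitted curve at half-maximal effect; plate controls were no enzyme wells and a reference inhibitor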
# An asterisk follows results filed as active; ? = inconclusive; nt = no result shown; [ ] = dose if it differs, or a comment. Unless noted, calls follow the shape of the dose curve; as a rule, active = well fitted inhibition curve with a large enough effect (not every such curve was filed as active); inconclusive = small, poorly fitted or top-dose-only effect, or another doubt; inactive = no such curve, though single readings can be large or run the other way. Unless noted, % is scaled to controls: 0 for no effect and ±100 for the full control effect.
SMILES,PNC inhibitor,HPGD block,ALDH1A1 inh
CC1CCCCC1NC(=O)c1ccc2c(c1)[nH]c(=O)n2C1CCCC1 (configuration not stated),-8,-10%,14µM*
CSc1ccc(/C=N/Nc2nc(C)cc(=O)[nH]2)cc1,nt,nt,-4%
Cc1ccc(C(=O)NC(=S)Nc2cc(-c3nc4ccccc4s3)ccc2C)cc1,-109*,-11%,-8%
O=C(O)C1C2C=CC(CC2)C1C(=O)O (configuration not stated),38,-3%,7%
CN(CC(=O)N1CC(=O)N(CCc2ccccc2)C(=O)C1)S(=O)(=O)c1cccc2nsnc12,28,-1%,?
CCCc1nn(-c2ccccc2)c2c1C(c1cccs1)C(C#N)=C(N)O2 (configuration not stated),41,-17%,6%
COc1cccc([C@@H]2Oc3ccc(OC)cc3C(=O)[C@H]2OC(=O)NS(=O)(=O)c2ccc(F)cc2)c1,nt,-17%,3%
COc1cc(CN2CCCC(C(=O)c3ccccc3SC)C2)cc(OC)c1 (configuration not stated),nt,nt,-7%
Cc1cc(NS(=O)(=O)Cc2ccccc2)cc(C)c1OCC(=O)N1CCOCC1,-96*,-14%,7%
C#CCNC(=O)C1=C[C@H](c2ccc(Br)cc2)[C@@H](CCCO)[C@H](OCC)O1,nt,nt,2%
CC(Sc1nnc(-c2cccnc2)n1-c1ccccc1F)C(=O)N1CCCc2ccccc21 (configuration not stated),1,-8%,2%
Oc1c(Cl)ccc(Cl)c1Cl,nt,-9%,-5%
Cc1nnc(C)n1N,nt,nt,7%
Cc1ccc(Cn2nnnc2CN2CCC(O)(c3ccccc3F)CC2)cc1,-100*,-10%,?
CN(C)/C=C1/C=C(C=O)OC1=O,nt,nt,-6%
Nc1nc[nH]c(=O)c1N=Cc1ccccc1,nt,nt,-10%
C/C=C\C1=C(CO)[C@H](O)[C@H]2OC2[C@@H]1O (some centres not stated),nt,nt,11%[13.5 µM]
Cc1cc(C)nc(NC(=O)c2ccc([N+](=O)[O-])o2)n1,-86*,12%,-1%
COc1cc(OC)cc(C(=O)N[C@H](C(=O)Nc2nnc(C3CC3)s2)C(C)C)c1,nt,nt,1%
C=CCOc1c(Br)cc(/C=N/O)cc1OCC,-109*,-5%,14%
COc1ccccc1NC(=O)Cn1cnc2sc(C)c(S(=O)(=O)N3CCCCC3)c2c1=O,-113*,-4%,23%
CCCCc1cc2c(cn1)=C(OC(=O)c1ccc(Cl)nc1)C(C)(OC(=O)CC)C(=O)C=2 (configuration not stated),nt,1%,3.2µM*
COC(=O)NC(c1ccco1)C(C(C)=O)C(=O)OC (configuration not stated),nt,nt,4%[13.5 µM]
CC(/C=N/n1c(-c2cc(C)[nH]n2)n[nH]c1=S)=C\c1ccccc1,-22,10µM*,-14%
C[C@@]1(C(=O)O)CCC[C@@H]1C(=O)O,nt,0%,5%[13.5 µM]
SMILES,PNC inhibitor,HPGD block,ALDH1A1 inh
Cc1ccccc1NC(=O)CCC(=O)N/N=C/c1cc([N+](=O)[O-])ccc1O,?,-25%,?
CCOc1ccc(C(=O)NNC2CC(=O)N(Cc3ccc(Cl)cc3)C2=O)cc1OC (configuration not stated),nt,nt,2%
CCc1c(C)sc(NC(=O)c2cc(C)on2)c1C#N,34,-16%,?
CC(=O)c1cccc(NC(=O)CCS(=O)(=O)c2cccc3nsnc23)c1,?,28µM*,22µM*
Cc1ccc(Nc2nc(N)nc(CN3CCN(c4ccccc4F)CC3)n2)cc1,17,-11%,32µM*
Cc1ccc(C(=O)N2CCN(C)CC2)cc1S(=O)(=O)N1CCCCC1,-5,-21%,?
O=C(NCc1cccnc1)C1c2ccccc2C(=O)N1C1CCCC1 (configuration not stated),-108*,-4%,-6%
CC(NC(=O)CSc1nnc(-c2cc3cc(Cl)ccc3o2)n1C)c1ccccc1 (configuration not stated),-119*,-6%,7%
S=c1nc(-c2ccccc2)c(-c2ccccc2)n[nH]1,nt,nt,0.32µM*
Cc1ccc(C#CC[N+]2(CC#Cc3ccc(C)cc3)CCCCC2)cc1,-16,-6%,4%
C/C(CCC(=O)OC[C@@H]1O[C@H](C#Cc2ccccc2)C=C[C@@H]1Oc1ccc(C)cc1)=N/O[C@@H](C)c1cc(-c2c(C)cc(C)cc2C)no1,nt,nt,10%[13.5 µM]
O/N=C1/C2C3C(Br)C4C5CC(C1C53)C24 (configuration not stated),23,-3%,8%
O=C(NC1CCCC1)c1n[nH]c2ccccc12,nt,nt,2%
CCOC(=O)c1sc2nc3c(SCC(=O)O)cc(C(=O)c4cc(F)ccc4O)cn3c(=O)c2c1C,?,-26%,-15%
COc1ccc(NC(=O)CSc2nnnn2C2CCCC2)cc1,nt,nt,2.5µM*
COC(=O)/C=c1/sc2nc3ccccc3n2c1=O,-25,7.9µM*,10µM*
Cc1ccc(S(=O)(=O)N2CCCC2)cc1S(=O)(=O)N1CCCC1,?,-11%,18µM*
CC(CNC(=O)C(C)(C)C)NC(=O)C(C)(C)C (configuration not stated),-11,0%,15%
C=C1CCC2C(CC2(C)C)C(=C)CC/C1=N/O (configuration not stated),nt,-6%,0%
N#Cc1ccc(OCC(=O)Nc2ccccc2NS(=O)(=O)c2cccs2)cc1,6,-24%,7%
CCOC(=O)C1(Cc2ccccc2)CCN(Cc2cn[nH]c2-c2ccccc2)CC1,nt,nt,-7%
COc1ccc(-c2noc(-c3ccccc3F)n2)cc1,5,-23%,-7%
CCc1cccc(NC(=O)CCCSc2nc3ccccc3[nH]2)c1,6,-9%,12%
CCOC(=O)C1=NN(C(=O)COc2ccccc2)C(O)(c2ccc(Br)cc2)C1 (configuration not stated),nt,nt,-2%
CN(Cc1ccco1)c1ncnc2ccc(-c3ccccc3C(F)(F)F)cc12,nt,nt,-9%
O=C(CSCc1ccc(Cl)cc1)NN=C1CCCC1,?,-3%,?
COc1cccc(CC(=O)Nc2nc3c(s2)C(=O)CC(C)(C)C3)c1,nt,nt,1.3µM*
O=[N+]([O-])c1ccc(NC(=S)NCCc2ccccc2)cc1,-23,-10%,?
N#C/C=C1/NC(=O)c2ccccc2S1,24,2.2µM*,3%
